In publication PMC7862700, “An all-to-all approach to the identification of sequence-specific readers for epigenetic DNA modifications on cytosine”:

Columns and labels:
Experiment in all cases: DAPPL (digital affinity profiling via proximity ligation, sequencing); 10 mM Tris-HCl pH 7.5, 50 mM NaCl, 1 mM DTT, 4% glycerol, room temperature, 30 min; GST-TFs on glutathione beads, 16-mer random dsDNA library, 0.1% formaldehyde crosslink after washing; high values mean tight binding
Conditions in all cases: protein: recombinant; tags: N-terminal GST; dsDNA, one strand shown
FEV = biological target: T1, FEV (Homo sapiens, UniProt Q99581 1-238)
T1 sequence: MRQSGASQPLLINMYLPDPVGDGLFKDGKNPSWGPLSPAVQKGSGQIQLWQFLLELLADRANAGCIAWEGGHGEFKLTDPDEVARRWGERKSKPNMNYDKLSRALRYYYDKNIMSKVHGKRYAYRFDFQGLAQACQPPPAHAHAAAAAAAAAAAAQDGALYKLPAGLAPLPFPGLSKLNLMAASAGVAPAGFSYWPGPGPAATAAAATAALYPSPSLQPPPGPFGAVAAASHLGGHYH
Summary of the method: (§1)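 Yeast served to express human transcription factors as GST fusions, which were then captured on glutathione beads and labelled with DNA barcodes. Pooled with a tag-only sample, they were incubated with 200 nmole of a 16-mer random double-stranded DNA library for 30 min at room temperature in Tris/NaCl/DTT/glycerol buffer, washed, crosslinked with 0.1% formaldehyde, ligated by proximity, amplified by PCR and sequenced. Dividing each hexamer's read frequency for a factor by its frequency for the tag-only sample gives the binding signal.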

ETV5 = ETV5 (Homo sapiens, UniProt P41161 1-510)
Chain of ETV5 (P41161 whole entry): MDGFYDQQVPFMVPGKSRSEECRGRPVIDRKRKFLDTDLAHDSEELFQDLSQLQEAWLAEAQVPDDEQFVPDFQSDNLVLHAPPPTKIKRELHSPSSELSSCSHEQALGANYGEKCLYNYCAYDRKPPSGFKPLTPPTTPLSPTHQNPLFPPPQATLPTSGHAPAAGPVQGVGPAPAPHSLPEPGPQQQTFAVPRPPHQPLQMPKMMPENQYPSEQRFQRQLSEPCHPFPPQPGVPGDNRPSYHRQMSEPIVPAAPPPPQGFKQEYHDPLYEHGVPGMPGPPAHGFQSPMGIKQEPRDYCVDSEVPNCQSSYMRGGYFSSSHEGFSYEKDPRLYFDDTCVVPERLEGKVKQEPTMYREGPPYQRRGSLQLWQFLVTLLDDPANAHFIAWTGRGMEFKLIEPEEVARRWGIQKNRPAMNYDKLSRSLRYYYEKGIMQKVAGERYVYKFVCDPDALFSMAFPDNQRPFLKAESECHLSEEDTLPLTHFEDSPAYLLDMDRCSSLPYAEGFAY
Summary of the method: as §1

SPIC = biological target: T2, SPIC (Homo sapiens, UniProt Q8N5J4 1-248)
T2 sequence: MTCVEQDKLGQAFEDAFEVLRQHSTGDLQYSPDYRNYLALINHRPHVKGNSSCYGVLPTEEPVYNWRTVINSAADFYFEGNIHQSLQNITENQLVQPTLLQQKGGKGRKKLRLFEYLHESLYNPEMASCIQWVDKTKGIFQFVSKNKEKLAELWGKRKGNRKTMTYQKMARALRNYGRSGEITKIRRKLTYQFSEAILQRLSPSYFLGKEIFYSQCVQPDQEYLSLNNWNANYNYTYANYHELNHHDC
Summary of the method: as §1

ELF4 = ELF4 (Homo sapiens, UniProt Q99607 1-663)
Chain of ELF4 (Q99607 whole entry): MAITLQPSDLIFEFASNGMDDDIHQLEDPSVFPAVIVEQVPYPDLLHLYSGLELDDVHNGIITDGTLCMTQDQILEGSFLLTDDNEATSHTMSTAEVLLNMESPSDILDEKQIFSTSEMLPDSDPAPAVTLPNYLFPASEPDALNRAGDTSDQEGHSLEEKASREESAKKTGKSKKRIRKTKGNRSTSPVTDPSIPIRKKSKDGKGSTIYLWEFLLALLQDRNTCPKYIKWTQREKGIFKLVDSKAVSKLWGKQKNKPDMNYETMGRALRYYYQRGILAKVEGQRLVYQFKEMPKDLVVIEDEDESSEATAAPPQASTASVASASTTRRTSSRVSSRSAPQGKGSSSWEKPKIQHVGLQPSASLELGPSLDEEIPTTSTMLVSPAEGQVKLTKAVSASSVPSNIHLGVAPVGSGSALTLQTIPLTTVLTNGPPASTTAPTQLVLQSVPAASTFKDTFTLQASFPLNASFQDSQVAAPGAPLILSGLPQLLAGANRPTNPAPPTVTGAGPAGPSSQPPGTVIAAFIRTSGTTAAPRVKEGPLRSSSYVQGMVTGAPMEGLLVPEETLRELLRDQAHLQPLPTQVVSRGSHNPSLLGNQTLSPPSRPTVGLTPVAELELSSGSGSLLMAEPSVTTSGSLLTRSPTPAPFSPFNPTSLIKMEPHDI
Summary of the method: as §1

ELK4 = biological target: T3, ELK4 (Homo sapiens, UniProt P28324-2 1-405)
T3 sequence: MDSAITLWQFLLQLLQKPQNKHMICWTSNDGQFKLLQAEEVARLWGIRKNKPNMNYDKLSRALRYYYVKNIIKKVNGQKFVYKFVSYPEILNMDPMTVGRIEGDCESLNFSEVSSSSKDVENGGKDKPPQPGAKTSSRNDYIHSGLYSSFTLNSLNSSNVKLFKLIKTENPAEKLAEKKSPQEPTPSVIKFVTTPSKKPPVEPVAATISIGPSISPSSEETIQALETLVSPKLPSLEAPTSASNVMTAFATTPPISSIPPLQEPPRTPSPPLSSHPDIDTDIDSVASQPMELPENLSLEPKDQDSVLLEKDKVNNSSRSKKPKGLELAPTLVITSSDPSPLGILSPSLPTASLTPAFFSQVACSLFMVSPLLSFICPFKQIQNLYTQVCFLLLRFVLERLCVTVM
Summary of the method: as §1

ETV2 = biological target: T4, ETV2 (Homo sapiens, UniProt O00321 1-342)
T4 sequence: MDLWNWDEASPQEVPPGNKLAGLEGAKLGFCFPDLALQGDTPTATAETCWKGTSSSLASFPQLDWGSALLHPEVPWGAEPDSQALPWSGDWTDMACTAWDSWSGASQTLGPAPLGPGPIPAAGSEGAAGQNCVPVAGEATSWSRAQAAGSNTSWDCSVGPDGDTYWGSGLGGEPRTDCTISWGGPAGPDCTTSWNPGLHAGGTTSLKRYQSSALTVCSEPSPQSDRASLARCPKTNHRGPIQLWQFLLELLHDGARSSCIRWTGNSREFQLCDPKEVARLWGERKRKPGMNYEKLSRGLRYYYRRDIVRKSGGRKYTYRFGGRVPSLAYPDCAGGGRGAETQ
Summary of the method: as §1

ELF3 = biological target: T5, ELF3 (Homo sapiens, UniProt P78545 1-371)
T5 sequence: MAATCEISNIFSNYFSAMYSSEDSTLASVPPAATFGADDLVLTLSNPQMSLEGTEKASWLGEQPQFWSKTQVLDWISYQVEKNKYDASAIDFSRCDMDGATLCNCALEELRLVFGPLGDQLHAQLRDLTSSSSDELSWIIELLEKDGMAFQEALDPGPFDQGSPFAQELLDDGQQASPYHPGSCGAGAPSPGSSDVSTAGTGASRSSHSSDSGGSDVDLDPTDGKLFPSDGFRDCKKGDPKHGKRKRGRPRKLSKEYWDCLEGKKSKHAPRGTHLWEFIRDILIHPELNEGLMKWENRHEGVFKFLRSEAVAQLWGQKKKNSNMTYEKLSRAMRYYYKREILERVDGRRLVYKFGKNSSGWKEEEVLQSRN
Summary of the method: as §1

ETV1 = ETV1 (Homo sapiens, UniProt P50549 1-477)
Chain of ETV1 (P50549 whole entry): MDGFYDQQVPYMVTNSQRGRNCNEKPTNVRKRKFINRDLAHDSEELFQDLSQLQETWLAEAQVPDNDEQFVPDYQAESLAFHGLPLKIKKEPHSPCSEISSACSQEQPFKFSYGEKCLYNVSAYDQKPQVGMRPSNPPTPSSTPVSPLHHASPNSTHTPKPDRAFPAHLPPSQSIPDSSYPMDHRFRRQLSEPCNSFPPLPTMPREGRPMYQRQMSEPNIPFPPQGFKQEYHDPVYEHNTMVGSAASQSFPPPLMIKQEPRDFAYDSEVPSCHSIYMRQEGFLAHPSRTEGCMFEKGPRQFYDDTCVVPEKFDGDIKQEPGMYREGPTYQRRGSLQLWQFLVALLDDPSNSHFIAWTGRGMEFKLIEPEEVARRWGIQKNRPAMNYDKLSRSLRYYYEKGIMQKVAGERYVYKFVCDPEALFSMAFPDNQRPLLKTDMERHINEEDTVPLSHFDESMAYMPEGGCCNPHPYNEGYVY
Summary of the method: as §1

ERF = biological target: T6, ERF (Homo sapiens, UniProt P50548 1-548)
T6 sequence: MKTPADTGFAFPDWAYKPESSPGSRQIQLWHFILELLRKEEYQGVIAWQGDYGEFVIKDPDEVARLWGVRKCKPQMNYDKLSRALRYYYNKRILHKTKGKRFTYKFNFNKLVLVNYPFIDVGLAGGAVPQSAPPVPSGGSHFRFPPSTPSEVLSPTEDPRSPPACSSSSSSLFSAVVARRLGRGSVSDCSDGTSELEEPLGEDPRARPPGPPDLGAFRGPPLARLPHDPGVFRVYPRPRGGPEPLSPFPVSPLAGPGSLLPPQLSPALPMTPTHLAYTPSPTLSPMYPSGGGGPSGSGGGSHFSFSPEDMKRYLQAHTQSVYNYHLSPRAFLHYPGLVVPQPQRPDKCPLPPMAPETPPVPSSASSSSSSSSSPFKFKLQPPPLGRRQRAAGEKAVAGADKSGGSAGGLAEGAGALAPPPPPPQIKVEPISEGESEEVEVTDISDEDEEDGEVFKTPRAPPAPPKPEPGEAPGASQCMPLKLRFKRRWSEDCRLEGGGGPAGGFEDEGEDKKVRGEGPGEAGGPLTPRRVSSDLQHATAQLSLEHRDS
Summary of the method: as §1

ETV3L = biological target: T7, ETV3L (Homo sapiens, UniProt Q6ZN32 1-361)
T7 sequence: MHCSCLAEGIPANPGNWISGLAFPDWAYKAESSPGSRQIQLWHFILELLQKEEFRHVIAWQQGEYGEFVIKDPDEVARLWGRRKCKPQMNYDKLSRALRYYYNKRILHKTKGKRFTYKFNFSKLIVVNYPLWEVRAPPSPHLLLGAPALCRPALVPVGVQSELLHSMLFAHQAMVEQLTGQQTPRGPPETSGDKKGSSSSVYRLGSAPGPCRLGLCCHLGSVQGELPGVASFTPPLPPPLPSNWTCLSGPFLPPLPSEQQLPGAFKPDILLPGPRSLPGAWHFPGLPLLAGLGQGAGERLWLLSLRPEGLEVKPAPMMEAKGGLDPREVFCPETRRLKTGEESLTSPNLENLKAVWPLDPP
Summary of the method: as §1

ETS2 = biological target: T8, ETS2 (Homo sapiens, UniProt P15036 1-469)
T8 sequence: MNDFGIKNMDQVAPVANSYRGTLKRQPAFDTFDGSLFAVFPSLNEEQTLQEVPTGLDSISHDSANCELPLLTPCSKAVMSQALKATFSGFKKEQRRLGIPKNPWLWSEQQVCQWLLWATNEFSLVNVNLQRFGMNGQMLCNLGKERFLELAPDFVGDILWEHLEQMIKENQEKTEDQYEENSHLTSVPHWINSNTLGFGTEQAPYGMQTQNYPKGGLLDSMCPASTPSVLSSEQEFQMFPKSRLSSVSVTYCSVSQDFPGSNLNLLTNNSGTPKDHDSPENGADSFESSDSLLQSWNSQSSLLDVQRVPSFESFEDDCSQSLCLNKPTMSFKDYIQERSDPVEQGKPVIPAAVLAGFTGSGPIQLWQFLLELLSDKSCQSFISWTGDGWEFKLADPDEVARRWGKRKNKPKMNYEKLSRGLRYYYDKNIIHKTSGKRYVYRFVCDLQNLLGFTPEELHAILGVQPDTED
Summary of the method: as §1

SPDEF = biological target: T9, SPDEF (Homo sapiens, UniProt O95238 1-335)
T9 sequence: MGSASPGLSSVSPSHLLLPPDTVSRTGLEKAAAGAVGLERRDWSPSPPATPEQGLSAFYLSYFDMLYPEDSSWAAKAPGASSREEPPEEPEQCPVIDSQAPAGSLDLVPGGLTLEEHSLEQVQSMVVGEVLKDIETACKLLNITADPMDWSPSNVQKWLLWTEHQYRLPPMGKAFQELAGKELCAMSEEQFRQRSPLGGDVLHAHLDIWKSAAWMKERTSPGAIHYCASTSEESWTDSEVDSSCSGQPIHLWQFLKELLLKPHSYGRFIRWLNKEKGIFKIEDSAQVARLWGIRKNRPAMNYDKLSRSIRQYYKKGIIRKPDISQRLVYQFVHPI
Summary of the method: as §1

ETV7 = biological target: T10, ETV7 (Homo sapiens, UniProt Q9Y603 1-341)
T10 sequence: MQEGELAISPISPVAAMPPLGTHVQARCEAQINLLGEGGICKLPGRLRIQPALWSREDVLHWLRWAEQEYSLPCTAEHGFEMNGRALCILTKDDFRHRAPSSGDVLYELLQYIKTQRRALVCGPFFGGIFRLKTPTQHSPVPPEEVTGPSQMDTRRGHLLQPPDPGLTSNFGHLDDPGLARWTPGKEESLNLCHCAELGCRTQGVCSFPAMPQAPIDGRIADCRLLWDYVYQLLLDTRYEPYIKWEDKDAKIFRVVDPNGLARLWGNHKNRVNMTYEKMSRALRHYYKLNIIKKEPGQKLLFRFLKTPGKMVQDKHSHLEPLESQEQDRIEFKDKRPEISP
Summary of the method: as §1

ELF5 = biological target: T11, ELF5 (Homo sapiens, UniProt Q9UKW6-2 1-255)
T11 sequence: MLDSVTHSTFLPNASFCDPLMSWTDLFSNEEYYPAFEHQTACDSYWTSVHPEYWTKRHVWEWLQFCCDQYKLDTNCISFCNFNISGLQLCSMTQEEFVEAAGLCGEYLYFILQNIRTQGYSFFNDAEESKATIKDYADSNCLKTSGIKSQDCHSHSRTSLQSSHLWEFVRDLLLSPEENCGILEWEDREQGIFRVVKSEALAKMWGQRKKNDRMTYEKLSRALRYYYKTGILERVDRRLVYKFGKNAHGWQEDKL
Summary of the method: as §1

ETV3 = biological target: T12, ETV3 (Homo sapiens, UniProt P41162-2 1-143)
T12 sequence: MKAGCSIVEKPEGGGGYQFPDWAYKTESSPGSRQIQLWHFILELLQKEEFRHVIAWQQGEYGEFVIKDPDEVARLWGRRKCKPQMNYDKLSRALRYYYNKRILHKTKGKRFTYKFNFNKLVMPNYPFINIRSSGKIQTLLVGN
Summary of the method: as §1

ETV6 = ETV6 (Homo sapiens, UniProt P41212 1-452)
Chain of ETV6 (P41212 whole entry): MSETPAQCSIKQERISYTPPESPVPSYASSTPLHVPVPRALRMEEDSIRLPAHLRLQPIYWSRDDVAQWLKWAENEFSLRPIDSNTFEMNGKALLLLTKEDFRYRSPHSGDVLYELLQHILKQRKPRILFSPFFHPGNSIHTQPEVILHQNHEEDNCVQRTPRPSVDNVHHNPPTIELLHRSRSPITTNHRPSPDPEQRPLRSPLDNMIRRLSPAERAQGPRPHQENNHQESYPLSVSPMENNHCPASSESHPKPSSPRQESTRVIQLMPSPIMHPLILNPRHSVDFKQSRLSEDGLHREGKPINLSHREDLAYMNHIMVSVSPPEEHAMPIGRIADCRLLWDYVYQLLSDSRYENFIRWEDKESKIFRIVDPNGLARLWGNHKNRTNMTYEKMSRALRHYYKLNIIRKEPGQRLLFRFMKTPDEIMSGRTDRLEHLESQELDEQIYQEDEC
Summary of the method: as §1

Sequence | binding signal (FEV) | binding signal (ETV5) | binding signal (SPIC) | binding signal (ELF4) | binding signal (ELK4) | binding signal (ETV2) | binding signal (ELF3) | binding signal (ETV1) | binding signal (ERF) | binding signal (ETV3L) | binding signal (ETS2) | binding signal (SPDEF) | binding signal (ETV7) | binding signal (ELF5) | binding signal (ETV3) | binding signal (ETV6)
GTTATG | 1.03 fold enrichment (6-mer frequency, TF over GST control) | 1.14 fold enrichment (6-mer frequency, TF over GST control) | 1.23 fold enrichment (6-mer frequency, TF over GST control) | 1.1 fold enrichment (6-mer frequency, TF over GST control) | 1.23 fold enrichment (6-mer frequency, TF over GST control) | 1.14 fold enrichment (6-mer frequency, TF over GST control) | 1.25 fold enrichment (6-mer frequency, TF over GST control) | 1.14 fold enrichment (6-mer frequency, TF over GST control) | 1.05 fold enrichment (6-mer frequency, TF over GST control) | 1.11 fold enrichment (6-mer frequency, TF over GST control) | 1.1 fold enrichment (6-mer frequency, TF over GST control) | 1.12 fold enrichment (6-mer frequency, TF over GST control) | 1.12 fold enrichment (6-mer frequency, TF over GST control) | 1.06 fold enrichment (6-mer frequency, TF over GST control) | 1.14 fold enrichment (6-mer frequency, TF over GST control) | 1.21 fold enrichment (6-mer frequency, TF over GST control)
CAAATG | 1.11 fold enrichment (6-mer frequency, TF over GST control) | 1.09 fold enrichment (6-mer frequency, TF over GST control) | 1.01 fold enrichment (6-mer frequency, TF over GST control) | 1.15 fold enrichment (6-mer frequency, TF over GST control) | 1.11 fold enrichment (6-mer frequency, TF over GST control) | 1.19 fold enrichment (6-mer frequency, TF over GST control) | 1.15 fold enrichment (6-mer frequency, TF over GST control) | 1.19 fold enrichment (6-mer frequency, TF over GST control) | 1.25 fold enrichment (6-mer frequency, TF over GST control) | 1.11 fold enrichment (6-mer frequency, TF over GST control) | 1.15 fold enrichment (6-mer frequency, TF over GST control) | 1.19 fold enrichment (6-mer frequency, TF over GST control) | 1.2 fold enrichment (6-mer frequency, TF over GST control) | 1.1 fold enrichment (6-mer frequency, TF over GST control) | 1.13 fold enrichment (6-mer frequency, TF over GST control) | 1.18 fold enrichment (6-mer frequency, TF over GST control)
